Our source for the growth values is PubChem BioAssay (NCI).

SMILES strings stand for the structures. Compounds without any hit were thinned out: in the full panel of roughly 83,000, 20% have a hit.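 Results are percent growth after 48 hours of single-concentration exposure. 100 means growth as in untreated cells, lower positive values show inhibition; negative values down to -100 show cell death.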 Unmarked numbers belong to inactive results. The source made the active and inactive calls. How the source made its calls: active means growth percent below 10; inactive means the rest.

Among the test systems are HCT-15 colon; HT29 colon; SNB-75 CNS; SNB-19 CNS; U251 CNS; SK-MEL-5 melanoma; UACC-62 melanoma; LOX IMVI melanoma; SK-MEL-28 melanoma; SK-MEL-2 melanoma; EKVX NSCLC; SN12C renal; UO-31 renal; TK-10 renal; ACHN renal; CAKI-1 renal; A498 renal; CCRF-CEM leukemia; MOLT-4 leukemia.
Common to all, as to test: NCI-60 one-dose screen, 48 h (100 = growth as untreated, 0 = no growth, -100 = all killed)
Holding throughout (details): 10 µM unless noted

As for `OCc1cccc(-c2ccc3ncc(-c4nc(NC5CC5)ncc4F)n3c2)c1`, the growth in the test with HCT-15 colon is 1.06% (active); in the test with HT29 colon, 4.87% (active); in the test with SNB-75 CNS, -40.8% (active); in the test on SNB-19 CNS, -0.451% (active); in the test on U251 CNS, -3.8% (active); in the test with SK-MEL-5 melanoma, -77.2% (active). The growth is -84.4% (active) in the test with UACC-62 melanoma; -1.7% (active) in the test with LOX IMVI melanoma; -45.5% (active) in the test with SK-MEL-28 melanoma; -55.4% (active) in the test on SK-MEL-2 melanoma; 2.69% (active) in the test on EKVX NSCLC; -15.4% (active) in the test with SN12C renal. Also, the growth in the test on UO-31 renal is -14.1% (active); with TK-10 renal, 13.5%; in the test on ACHN renal, -13.2% (active); with CAKI-1 renal, 1.44% (active); in the test on A498 renal, -47.8% (active); in the test with CCRF-CEM leukemia it was -2% (active). For the same compound, the growth in the test on MOLT-4 leukemia was -27.8% (active).

With `N#CC1=C(N)Oc2c(sc3c(Br)cccc23)C1c1ccc(F)cc1` (stereo unspecified), the growth in the test with HCT-15 colon was 10.3%; in the test on HT29 colon, 1.78% (active); in the test on SNB-75 CNS it was 34.3%; in the test on SNB-19 CNS, 47.8%; in the test with U251 CNS, 21.4%; with SK-MEL-5 melanoma it was 23.6%. Besides, the growth is 26.4% in the test on UACC-62 melanoma; 27.4% in the test with LOX IMVI melanoma; 57.6% in the test on SK-MEL-28 melanoma; 37% in the test on SK-MEL-2 melanoma; 45.6% in the test on EKVX NSCLC; 27.4% in the test on SN12C renal. For the same compound, the growth is 34.4% in the test with UO-31 renal; 43.1% with TK-10 renal; 30.7% with ACHN renal; 46.6% with CAKI-1 renal; 17.8% in the test on A498 renal; 18.4% in the test on CCRF-CEM leukemia. Also, in the test on MOLT-4 leukemia, the growth is 5.38% (active).

With `CC(C)N1CN2C(=S)NC3C2N(C1)C(=S)N3C` (stereo unspecified), the growth with HCT-15 colon was 105%; in the test with HT29 colon, 92.4%; with SNB-75 CNS, 85.5%; in the test with SNB-19 CNS it was 100%; with U251 CNS, 101%; with SK-MEL-5 melanoma, 97.9%. The growth in the test on UACC-62 melanoma is 96.6%; in the test with LOX IMVI melanoma it was 98.9%; in the test on SK-MEL-28 melanoma it was 114%; with SK-MEL-2 melanoma, 93.4%; in the test on EKVX NSCLC, 103%; in the test on SN12C renal, 97.6%. Moreover, the growth in the test with UO-31 renal is 95.9%; with TK-10 renal it was 97.2%; in the test with ACHN renal it was 117%; with CAKI-1 renal it was 92.6%; in the test on A498 renal, 102%; in the test on CCRF-CEM leukemia it was 94.8%. Further, the growth with MOLT-4 leukemia was 104%.

For the compound `CC1(C)CC[C@]2(C(=O)O)CC[C@]3(C)C(=CC[C@@H]4[C@@]5(C)C/C(=C/O)C(=O)C(C)(C)[C@@H]5CC[C@]43C)[C@@H]2C1`, the growth with HCT-15 colon is 24.4%; in the test on HT29 colon, 26.6%; in the test on SNB-75 CNS it was 95.4%; in the test on SNB-19 CNS it was 60.1%; in the test on U251 CNS it was 28.3%; in the test on SK-MEL-5 melanoma, 67.8%. Further, the growth in the test on UACC-62 melanoma is 61.6%; in the test with LOX IMVI melanoma, 27.4%; in the test on SK-MEL-28 melanoma, 52.2%; in the test with SK-MEL-2 melanoma, 104%; with EKVX NSCLC, 88.6%; in the test with SN12C renal it was 65.7%. The growth in the test on UO-31 renal was 57.7%; with TK-10 renal it was 58.1%; in the test with ACHN renal it was 20%; with CAKI-1 renal it was 48.6%; in the test with A498 renal it was 85.6%; with CCRF-CEM leukemia, 16.3%. For the same compound, in the test with MOLT-4 leukemia, the growth is 7.85% (active).

`COc1ccc(C/C(C)=C(/c2ccc(OCCN3CCCCC3)cc2)c2ccc(OC(=O)NCc3ccccc3)cc2)cc1`: the growth was -85.4% (active) with HCT-15 colon; -87.8% (active) with HT29 colon; -88.9% (active) with SNB-75 CNS; -90.6% (active) in the test on SNB-19 CNS; -97.5% (active) in the test with U251 CNS; -100% (active) with SK-MEL-5 melanoma. Further, the growth in the test on UACC-62 melanoma was -92.9% (active); in the test with LOX IMVI melanoma, -93% (active); in the test with SK-MEL-28 melanoma, -85.8% (active); with SK-MEL-2 melanoma it was -86.2% (active); in the test with EKVX NSCLC, -78.4% (active); with SN12C renal, -88% (active). Besides, the growth is -92.2% (active) in the test on UO-31 renal; -90.7% (active) with TK-10 renal; -100% (active) in the test with ACHN renal; -95% (active) in the test with CAKI-1 renal; -97.1% (active) in the test with A498 renal; -44.1% (active) with CCRF-CEM leukemia. In the test with MOLT-4 leukemia, the growth is -53.2% (active).

Turning to `Cc1cccc2c1NC(=O)C2(c1ccc(O)cc1)c1ccc(O)cc1`, the growth in the test with HCT-15 colon is 49.3%; with HT29 colon, 79.2%; in the test with SNB-75 CNS, 23.1%; in the test with SNB-19 CNS, 102%; in the test with U251 CNS, 90.1%; in the test on SK-MEL-5 melanoma, 96.5%. The growth was 83.8% with UACC-62 melanoma; 59.2% in the test with LOX IMVI melanoma; 106% in the test on SK-MEL-28 melanoma; 89.2% with SK-MEL-2 melanoma; 75.7% with EKVX NSCLC; 11.2% in the test on SN12C renal. The growth in the test on UO-31 renal was 89.2%; in the test with TK-10 renal, 28.8%; in the test with ACHN renal, 78.5%; in the test on CAKI-1 renal, 94.1%; in the test with A498 renal, 81.5%; with CCRF-CEM leukemia, 71.2%. The growth in the test with MOLT-4 leukemia was 84.2%.

For `CS(=O)(=O)C1=CN(CCO)C(=O)N2CCCN=C12`, the growth in the test on HCT-15 colon is 107%; with HT29 colon it was 107%; in the test on SNB-75 CNS it was 94.5%; in the test on SNB-19 CNS, 99.2%; in the test on U251 CNS, 103%; with SK-MEL-5 melanoma, 97.7%. The growth was 102% with UACC-62 melanoma; 101% with LOX IMVI melanoma; 104% with SK-MEL-28 melanoma; 111% with SK-MEL-2 melanoma; 100% in the test with EKVX NSCLC; 99.7% in the test on SN12C renal. For the same compound, the growth in the test with UO-31 renal is 78%; in the test on TK-10 renal, 109%; with ACHN renal, 103%; with CAKI-1 renal, 98%; in the test with A498 renal it was 88%; in the test on CCRF-CEM leukemia, 114%. For the same compound, the growth in the test with MOLT-4 leukemia was 106%.

With `CCCCCOc1ccc(C(=O)/C(Br)=C/C(=O)O)cc1`, the growth in the test with HCT-15 colon is 89.1%; in the test on HT29 colon, 105%; with SNB-75 CNS, 73.8%; in the test with SNB-19 CNS it was 98.8%; in the test with U251 CNS it was 86.7%; in the test on SK-MEL-5 melanoma, 104%. Further, the growth is 90.9% in the test with UACC-62 melanoma; 86.4% in the test with LOX IMVI melanoma; 95.2% in the test with SK-MEL-2 melanoma; 103% in the test with EKVX NSCLC; 102% in the test on SN12C renal; 98.6% in the test on UO-31 renal. Also, the growth with TK-10 renal is 125%; in the test on ACHN renal, 94.3%; with CAKI-1 renal it was 81.1%; in the test with A498 renal, 86.2%; in the test on CCRF-CEM leukemia it was 80.5%; in the test on MOLT-4 leukemia, 65.4%.
